Results as given in PubChem BioAssay (NCI).
“And” between values parts separate entries of the source, which are not always exact repeats. Identical values can stand only once. The panel holds about 83,000 compounds, 20% with a hit somewhere; the sample as a whole holds those more often.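 The endpoint reported here, percent growth, reads 100 for growth as untreated, 0 for no net growth and -100 for all cells dead.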 A number with no mark means an inactive call. The source made the active and inactive calls. How the source made its calls: active means growth percent below 10; inactive means the rest.

Legend:
Assay in all cases: NCI-60 one-dose screen, 48 h (100 = growth as untreated, 0 = no growth, -100 = all killed)
Conditions in all cases: 10 µM unless noted
NCI-H23 lung = test system: NCI-H23 lung
NCI-H226 lung = test system: NCI-H226 lung
NCI-H322M lung = test system: NCI-H322M lung
HOP-62 NSCLC = test system: HOP-62 NSCLC
NCI-H460 lung = test system: NCI-H460 lung
HOP-92 NSCLC = test system: HOP-92 NSCLC
NCI-H522 lung = test system: NCI-H522 lung
A549/ATCC NSCLC = test system: A549/ATCC NSCLC
786-0 renal = test system: 786-0 renal
COLO 205 colon = test system: COLO 205 colon
DU-145 prostate = test system: DU-145 prostate
K-562 leukemia = test system: K-562 leukemia
MALME-3M melanoma = test system: MALME-3M melanoma
MDA-MB-231 breast = test system: MDA-MB-231 breast
RXF 393 renal = test system: RXF 393 renal
SF-268 CNS = test system: SF-268 CNS
SF-295 CNS = test system: SF-295 CNS
SF-539 CNS = test system: SF-539 CNS
UACC-257 melanoma = test system: UACC-257 melanoma
M14 melanoma = test system: M14 melanoma

| Compound | growth (NCI-H23 lung) | growth (NCI-H226 lung) | growth (NCI-H322M lung) | growth (HOP-62 NSCLC) | growth (NCI-H460 lung) | growth (HOP-92 NSCLC) | growth (NCI-H522 lung) | growth (A549/ATCC NSCLC) | growth (786-0 renal) | growth (COLO 205 colon) | growth (DU-145 prostate) | growth (K-562 leukemia) | growth (MALME-3M melanoma) | growth (MDA-MB-231 breast) | growth (RXF 393 renal) | growth (SF-268 CNS) | growth (SF-295 CNS) | growth (SF-539 CNS) | growth (UACC-257 melanoma) | growth (M14 melanoma) |
| --- | --- | --- | --- | --- | --- | --- | --- | --- | --- | --- | --- | --- | --- | --- | --- | --- | --- | --- | --- | --- |
| O=C1/C(=C/c2ccc(-c3ccccc3C(F)(F)F)o2)SC(=S)N1CCc1ccc(O)cc1 | 78.2% | 90.2% | 75.6% | 50.2% | 48.3% | 61% | -11% (active) | 45.7% | 65% | 48.1% | 66.2% | 17.5% | 32.2% | 67% | 71.2% | 51.4% | 54.4% | 54.2% | 67% | 34.4% |
| [2H]C([2H])([2H])Oc1cc(F)ccc1/C=C/C(=O)/C=C(/C=C/c1ccc(F)cc1OC([2H])([2H])[2H])OB(F)F | 26.2% | 63.4% | 82% | 102% | 49.7% | 83.2% | 31.4% | 58.3% | 44.3% | 21.3% | 30.5% | 18% | 33.1% | 53% | 1.06% (active) | 56.7% | 59.5% | 93.2% | 48.9% | 8.14% (active) |
| CCCCCCCCCCCCC[C@H](O)C[C@H](O)[C@H](C)N | 99.2% [1.25 µM] | 126% [1.25 µM] | 102% [1.25 µM] | 116% [1.25 µM] | 103% [1.25 µM] | 56.7% [1.25 µM] | 119% [1.25 µM] | 89.3% [1.25 µM] | 85.9% [1.25 µM] | 92.2% [1.25 µM] | 96.9% [1.25 µM] | 102% [1.25 µM] | 132% [1.25 µM] | 90% [1.25 µM] | 8.68% [1.25 µM] (active) | 115% [1.25 µM] | 108% [1.25 µM] | 100% [1.25 µM] | 113% [1.25 µM] | 95.9% [1.25 µM] |
| N#Cc1ccccc1-c1ccc(Cn2c(-c3cscn3)nc3c(Cl)cccc32)cc1 | 70.9% | 66.2% | 91.6% | 97.4% | 82.6% | 63.7% | 44.7% | 72.3% | 79.8% | 107% | 86.5% | 49.2% | 92.4% | 79.7% | 99.5% | 71.3% | 67.9% | 82.9% | 89.5% | 87.1% |
| CC1(C)C(N)=Nc2cc(OCCCN3Cc4ccc(OCCc5cn(CC(=O)N6CCC(CCN7CCCC7)CC6)nn5)cc4C3)c(OCC3CC3)cc21 | 98.2% | 108% | 102% | 95.4% | 105% | 81.3% | 101% | 100% | 99.6% | 108% | 111% | 88% | 106% | 112% | 113% | 86% | 100% | 97% | 112% | 108% |
| COc1cc(-c2nc(SCCC(C)C)nc(Nc3ccc(F)cc3)c2C#N)cc(OC)c1OC | 84.3% | 90.4% | 63.2% | 17.8% | 21.4% | 72.6% | 75% | 28.3% | 46.1% | 79.6% | 66.2% | 85.2% | 94.4% | 38.4% | 95.5% | 65.9% | 85.4% | 52.3% | 103% | 91% |
| CC(=O)Nc1c(I)c(NC(C)=O)c(I)c(C(=O)O)c1I | 110% | 97.4% and 113% | 102% and 101% | 112% and 97.9% | 109% and 103% | 94.3% | 102% and 24.5% | 105% | 97.3% and 114% | 115% and 119% | 115% and 142% | 69.4% | 93.7% and 84.5% | 105% and 117% | 113% and 25.5% | 107% and 120% | 90.4% and 104% | 99.3% and 99.7% | 105% | 95.9% and 104% |
| CCOC(=O)C1=C(C)NC(=O)NC1c1c(Cl)n(-c2ccccc2)c2ccccc12 (centres undefined) | 74.7% | 86.5% | 80.5% | 86.7% | 96.1% | 59.5% | 66% | 88.2% | 83.1% | 107% | 85.7% | 43.4% | 86.2% | 81.5% | 55.6% | 86.7% | 85.5% | 87.9% | 88.3% | 86.5% |
| COc1c(NC=O)c2c(c([N+](=O)[O-])c1OC)C(=O)OC2 | 113% and 97.9% | 110% and 103% | 98.1% | 99.2% and 104% | 115% and 99.9% | 103% and 92.8% | 98.7% and 112% | 95.8% and 101% | 106% | 108% and 114% | 130% and 119% | 125% and 102% |  | 104% and 89.8% | 113% and 105% | 112% and 105% | 109% and 96.4% | 120% and 87.3% | 97.4% and 111% | 104% and 100% |
| CCOC(=O)C(=CCC(C)C)C(=O)OCC | 93.1% | 93.4% | 104% | 89% | 106% | 89.3% | 104% | 104% | 95.9% | 116% | 99.3% | 125% | 120% | 99.6% | 113% | 94.9% | 120% | 95.7% | 110% | 95.7% |
| Cc1ccc(C(=O)Nc2ccc(CN3CCN(C)CC3)c(C(F)(F)F)c2)cc1C#Cc1cnc(N)cc1C#N | -40.7% (active) | 9.78% (active) | 12.4% | -69.7% (active) | -80.7% (active) | -39.8% (active) | -72.7% (active) | -84.7% (active) | -73.8% (active) | -64.9% (active) | -53.1% (active) | -41.5% (active) | -79.2% (active) | -67% (active) | -88.6% (active) | -14.7% (active) | -68.1% (active) | -94.8% (active) | -23.6% (active) | -80.8% (active) |
| COC(=O)c1[nH]nc(OC)c1C1(C(C#N)c2nc3ccccc3s2)CCCc2ccccc21 (centres undefined) | 97.5% | 84.9% | 99.6% | 85% | 99% | 72.9% | 98.4% | 96.2% | 101% | 103% | 108% | 92.4% | 101% | 79.9% | 117% | 101% | 97.5% | 106% | 101% | 95.2% |
| O=C(N=Nc1c(O)[nH]c2ccccc12)Nc1ccc(Br)cc1 | 101% | 83.6% | 70.9% | 98.4% | 92.1% | 66.5% | 72.3% | 98.9% | 89.6% | 97.8% | 93.3% | 79% | 86.1% | 110% | 82.4% | 86.2% | 93% | 83.6% | 115% | 89.8% |
| O=C1C=C(Nc2ccccc2)c2ncccc2C1=O | -43.1% (active) | -46.6% (active) | -97.5% (active) | -90.4% (active) | -69.4% (active) | -79.9% (active) | -75.3% (active) | -49% (active) | -91.9% (active) | -76.6% (active) | -95.4% (active) | -48% (active) | -91.3% (active) | -18% (active) | -96.4% (active) | -61.9% (active) | -97.5% (active) | -87.3% (active) | -97.7% (active) | -86.3% (active) |
